# PubChem BioAssay AID588856 (National Center for Advancing Translational Sciences (NCATS), 2011)
# Values joined by “and” are separate entries in the source; they are usually repeats but may differ in a detail not shown here. Equal values may be shown once. Screen size: about 410,000 compounds; about 3,100 (0.76%) were called active. Calls follow the shape of the dose curve; as a rule, active = well fitted cell-killing curve with a large enough effect; inactive = no such curve, though single readings can be large or run the other way. The list comes from a sample in which actives are over-represented; it also holds similar structures and randomly drawn compounds. Entries that show only a call come without a potency. Some structures have more than one record in an assay (separate samples or runs), and their calls can disagree.
# Experiment: qHTS for Inhibitors of TGF-b: Cytotox Counterscreen
# Conditions: HepG2 CAGA-GFP viability, ATP luminescence, 18 h; series mostly up to 46.1 µM
# Outline: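 CellTiter-Glo luminescence gave cytotoxicity after 18 hours at 37 degrees C. The cells were HepG2 CAGA-GFP in 1% FBS DMEM, stimulated with 500 pg/mL TGF-beta after compound addition. %Activity was normalised to no-cell wells (complete cell-killing) and DMSO (no toxicity), and curves were fitted and classified.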
# Potency is read from the fitted curve at half-maximal effect.
row,Structure (SMILES),Potency
1,CCOc1ccc(Nc2c(S(=O)(=O)c3ccccc3)cnc3ccccc23)cc1,inactive
2,COc1ccc(-c2nc(=N)sn2-c2ccccc2)cc1,inactive
3,CCc1nnc(NS(=O)(=O)c2ccc(NC(=S)NC(=O)/C=C/c3cccs3)cc2)s1,inactive
4,COc1ccc(C(CCN(Cc2ccc(OC)c(OC)c2)C(=O)CCl)c2ccccc2)cc1 (stereo unspecified),11.2 µM (active)
5,CCCN(CCC)CCNC(=O)Cn1cnc2sc(C)c(S(=O)(=O)N3CCC(C)CC3)c2c1=O,inactive
6,Cc1ccc(-c2nc(SCc3ccc(Br)cc3)n3[nH]c(=O)cc3n2)cc1,5.01 µM (active)
7,O=C(NCC1CC1)C1(C(F)(F)F)C/C(=C\CCO)CCCO1 (stereo unspecified),inactive
8,CC(C)c1ccc(OCC(=O)N(Cc2ccc(N(C)C)cc2)C2CCS(=O)(=O)C2)cc1 (stereo unspecified),inactive
9,COc1cc(NC(=O)c2cc3ccc4cccnc4c3[nH]2)cc(OC)c1OC,inactive
10,CCOC(=O)N1CCc2c(sc3c2C(=O)NC(c2ccccc2F)N3)C1 (stereo unspecified),inactive
11,CNCCCOc1cc2nc(N3CCCN(C)CC3)nc(NC3CCN(C)CC3)c2cc1OC,inactive
12,COc1ccc(C(=O)Nc2ccccc2C(=O)N/N=C/c2ccc(O)c(OC)c2)cc1,3.55 µM (active)
13,Cc1cccc(-n2c(SCC(N)=O)nc3c(oc4ccccc43)c2=O)c1,inactive
14,CC(C)(C)c1ccc(C(=O)NCC(c2ccco2)S(=O)(=O)c2ccc(F)cc2)cc1 (stereo unspecified),inactive
15,COc1cc(NC(=O)CCn2nc(C)cc2C)cc(OC)c1OC,inactive
16,CCCC(O)(CCC)C(=O)NN(C(=O)CCl)c1cccc(C)c1,20 µM (active)
17,Cc1cccc(NC(=O)c2ccc([N+](=O)[O-])o2)c1,22.4 µM (active)
18,OC(c1ccc(F)cc1)c1ncc(-c2cccc(C(F)(F)F)c2)[nH]1 (stereo unspecified),inactive
19,CCN(CC)c1ccc(/C=C/c2c(C)cnc3ccc(C)cc23)cc1,inactive
20,Cc1c(NC(=O)Nc2ccc(F)c(Cl)c2)c(=O)n(-c2ccccc2)n1C,inactive
21,Cc1ccc(CS(=O)(=O)c2ncc(Cl)c(C(=O)Nc3nnc(C)s3)n2)cc1,15.8 µM (active)
22,CCN(CCCCOC(=O)c1ccc(OC)c(OC)c1)C(C)Cc1ccc(OC)cc1 (stereo unspecified),inactive
23,CC(C)C(=O)NC(NC(=S)NC1CCS(=O)(=O)C1)C(Cl)(Cl)Cl (stereo unspecified),inactive
24,Cc1cc(C)c2sc(NC(=O)c3ccc(S(=O)(=O)N4CCCC4)cc3)nc2c1,inactive
25,Fc1ccc(-c2nc(Nc3cccc(Cl)c3)nc3c2COc2ccccc2-3)cc1,inactive
26,Cc1ccc2nc(N3CCN(c4cccc(Cl)c4)CC3)c3nnnn3c2c1,inactive

row,Structure (SMILES),Potency
1,Cc1ccc2c(=O)c(C(=O)c3ccc(Cl)cc3)cn(CC(=O)NC3CCCCC3)c2n1,inactive
2,Cn1c(=O)c(=O)n(C)c2cc(NC(=O)c3ccccc3Br)ccc21,inactive
3,Cc1csc[n+]1CCC1CCCCC1,inactive
4,CCCC[C@@H]1CN=C(N)N1CCc1cc(C(F)(F)F)cc(C(F)(F)F)c1,15.8 µM (active)
5,CC(C)(C)c1ccc(C(=O)Nc2ccc3c(c2)CCCN3C(=O)c2cccs2)cc1,inactive
6,O=C(N/N=C/c1cccc2cccnc12)[C@H]1C[C@@H]1c1ccccc1,inactive
7,CCOC(=O)c1ccc(NC(=O)c2nc(SCc3ccc(F)cc3)ncc2Cl)cc1,inactive
8,COc1ccc(CNC(=O)C(Cc2ccccc2)n2cccc2)cc1 (stereo unspecified),inactive
9,CCN1CCN(c2ccc(/C=C/c3ccnc4ccccc34)cc2)CC1,inactive
10,COc1ccccc1N1CCN(c2ncnc3onc(-c4cccc(Cl)c4)c23)CC1,inactive
11,Cc1nn(C)c2c1c(C(F)(F)F)cc(=O)n2C(C)C(=O)NCc1ccc(Cl)cc1 (stereo unspecified),inactive
12,Cc1cc(NS(=O)(=O)c2ccc3oc(=O)c4ncn(C)c4c3c2)ccc1Br,11.2 µM (active)
13,O=c1[nH]c(CCl)nc2cc(-c3ccc(Cl)cc3)sc12,4.47 µM (active)
14,CCCn1c(=N)n(CC(O)COc2ccccc2OC)c2ccccc21 (stereo unspecified),inactive
15,COc1cccc(CNC(=O)c2ccc3c(c2)sc2nc(-c4cccc(OC)c4)cn23)c1,inactive
16,CCCCCCCNc1ccc(/C=C/c2ccnc3ccccc23)cc1,inactive
17,CCN(CC)/[N+]([O-])=N/OCOC(=O)Cc1c(C)n(C(=O)c2ccc(Cl)cc2)c2ccc(OC)cc12,inactive
18,CCCn1c(NCc2ccccc2F)nc2ccccc21,inactive
19,CCOc1ccc(C(=O)/C=C/c2cn(CC(O)CN3CCCCCC3)c3ccccc23)cc1 (stereo unspecified),11.2 µM (active)
20,Cc1oc(-c2ccccc2F)nc1CN1CCC(C(=O)NCCc2ccc(Cl)cc2)CC1,inactive
21,COc1ccc(C(=O)NCC(c2ccco2)N2CCc3ccccc32)cc1OC (stereo unspecified),inactive
22,O=C(CSc1nc(Nc2ccc(F)c(F)c2)c2ccccc2n1)c1ccc(Cl)cc1,inactive
23,COc1c(Cl)cc(Cl)cc1C(=O)Nc1cccc2cccnc12,inactive
24,COc1cc(OC)c(C2C=C(C(=O)O)Nc3ncnn32)cc1OC (stereo unspecified),inactive
25,Cc1ccc(C)c(N2CCN(CCCNC(=O)Nc3ccc(Cl)cc3)CC2)c1,10 µM (active)
26,CCOc1ccc2nc(N3CCC(C(=O)Nc4cc(C)ccc4C)CC3)sc2c1,inactive

row,Structure (SMILES),Potency
1,COc1ccccc1Nc1c2c(nc3ccc(NC(=O)/C=C/c4cc(OC)c(OC)c(OC)c4)cc13)CCCC2,5.62 µM (active)
2,COc1cccc(NC(=O)CSc2cc(=O)n(C)c3ccc(Cl)cc23)c1,inactive
3,COc1ccc(CCNC(=O)c2ccc(-n3c(C)cc4c3CCCC4)cc2)cc1OC,inactive
4,O=C(NCc1ccccc1)C1CCN(S(=O)(=O)c2ccc3[nH]c(=O)ccc3c2)CC1,inactive
5,CCOC(=O)c1c(S(=O)(=O)N2CCC(C(=O)NCc3ccccc3OC)CC2)c(C)n(C)c1C,inactive
6,COc1cc(/C=C/C(=O)OCC(=O)Nc2cccc(Oc3ccccc3)c2)ccc1O,inactive
7,COc1ccc(C(=O)NC(Cc2ccc(OC(=O)c3ccc(OC)cc3)cc2)C(=O)O)cc1 (stereo unspecified),inactive
8,COc1cc(C(=O)N2CCC(c3ccncc3)CC2)cc(OC)c1OC,inactive
9,CCOC(=O)c1c(SCC(=O)Nc2cccc(C)c2C)nc(=O)[nH]c1C,inactive
10,S=c1[nH]c(=S)c2n[nH]nc2[nH]1,inactive
11,Nc1nc(N)c(N=O)c(N)n1,inactive
12,O=C(Nc1ccc([N+](=O)[O-])cc1)c1cnn2c1NC(=C1CC1)C=C2C(F)F,inactive
13,Cc1cccc(N2CCN(C(=O)c3ccc4c(c3)CCN4S(=O)(=O)c3ccccc3)CC2)c1C,inactive
14,OC(CBr)CN1CCCCC1 (stereo unspecified),inactive
15,Cc1ccc(-c2cc(C(F)(F)F)c(C#N)c(SCC(=O)Nc3ccccc3)n2)cc1,inactive
16,O=C(Nc1ccc2c(c1)OCCO2)C(c1ccc(F)cc1)N1CCCCC1 (stereo unspecified),inactive
17,COc1ccc(C(CCN2CCOCC2)c2c(OC)cc(OC)c3c2OC(=O)CC3c2ccc(OC)cc2)cc1 (stereo unspecified),inactive
18,CCCCC(O)(CCCC)C(=O)NN(C(=O)CCl)c1ccccc1,inactive
19,C=CCNC(=S)N1CCN(CCN=Cc2c(C)[nH]n(-c3ccc([N+](=O)[O-])cc3)c2=O)CC1,inactive
20,O=C(c1c(Cl)cccc1Cl)N1CCN(c2cccc3[nH]ccc23)CC1,0.447 µM (active)
21,CCCCN1C(N)=NC[C@@H]1CC1CCCCC1,inactive
22,CO[C@H]1O[C@@H]2O[C@@]3(C)CC[C@@H]4[C@@H](C)CC[C@@H]([C@H]1C)[C@@]24OO3,inactive
23,O=C(OCc1nc2ccccc2[nH]1)C1CCCCC1,inactive
24,COc1cccc(Cn2c(CNS(=O)(=O)c3ccc(Cl)s3)nc3cccnc32)c1,inactive
25,Cc1cc(C)cc(Nc2ncnc3onc(-c4ccc(F)cc4)c23)c1,inactive
26,O=C(CSc1oc(-c2ccc(F)cc2)nc1S(=O)(=O)c1ccc(Br)cc1)NC1CCCCC1,inactive

row,Structure (SMILES),Potency
1,CCOc1ccc(N(CC)C(=O)C2CCN(S(=O)(=O)c3cccc4nonc34)CC2)cc1,inactive
2,CCN(CC)c1nc(C#N)nc(OC)n1,inactive
3,Oc1c(Cl)cc(Cl)c(Cl)c1Cc1c(O)c(Cl)cc(Cl)c1Cl,10 µM (active)
4,CCOc1ccc(CNC(=O)C2CCCN(c3nnc(C)c4c(C)n(-c5ccccc5)nc34)C2)cc1 (stereo unspecified),inactive and 12.6 µM (active)
5,CCC1CCCCN1S(=O)(=O)c1ccc(NC(=O)c2cc(=O)c3ccccc3o2)cc1 (stereo unspecified),inactive
6,CN(Cc1ccccc1)CC(O)COc1ccc(CNCc2cc3ccccc3s2)cc1 (stereo unspecified),11.2 µM (active)
7,OC(Cc1ccc2ccccc2n1)c1ccc(Cl)c(Cl)c1 (stereo unspecified),inactive
8,Cc1cc(C)cc(NS(=O)(=O)c2ccc(Oc3ncc(C(F)(F)F)cc3Cl)cc2)c1,12.6 µM (active)
9,O=C1OC(C(=O)Nc2cccc(Br)c2)Cc2ccccc21 (stereo unspecified),inactive
10,Fc1ccc(CSc2nc(NCc3ccccc3)c3ccccc3n2)cc1,inactive
11,COc1ccc(NC(=O)Cn2c(=O)n(CCC(C)C)c(=O)c3cccnc32)cc1Cl,inactive
12,Cc1onc(-c2ccc(F)cc2F)c1C(=O)Nc1cccc(C(F)(F)F)c1,inactive
13,Fc1ccc(Nc2nc(SCc3ccccc3Cl)nc3ccccc23)cc1,17.8 µM (active)
14,O=C(O)C1CCC(CNS(=O)(=O)c2ccc(Br)cc2)CC1 (stereo unspecified),15.8 µM (active)
15,CCN1CCN(c2cc(C)c3cc(NC(=O)c4cc(Cl)ccc4OC)ccc3n2)CC1,11.2 µM (active)
16,O=C1c2ccccc2C(=O)N1c1ccc(S(=O)(=O)N2CCOCC2)c2ccccc12,inactive
17,CSc1ccc(CCNC(=O)c2cc(C)nc3c2c(C)nn3-c2cccc(F)c2)cc1,inactive
18,CCCCCCC1(C)NC(c2ccc3c(c2)OCO3)=CC(c2ccccc2O)N1 (stereo unspecified),inactive
19,CCc1ccc2oc(-c3ccc(NC(=O)c4cc5ccccc5o4)cc3)nc2c1,inactive
20,CCn1cc(CN2CCC(C(=O)Nc3cccc(-c4cccc(Cl)c4)c3)CC2)c(C)n1,12.6 µM (active)
21,COc1cc(OC)c(/C=C/c2ccnc3ccccc23)c(OC)c1,inactive
22,COc1cccc(-c2cc3nc(NCCOc4ccccc4Cl)n(C)c(=O)c3s2)c1,inactive
23,CC(C)c1ccc2c(c1)c(SC(C)(C)C)c(CC(C)(C)C(=O)O)n2Cc1ccc(Cl)cc1,10 µM (active)
